Results taken from PubChem BioAssay (NCI).
This is part of a sample that, as a whole, favours compounds with a hit. Of some 83,000 tested, about 20% had one in any assay.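 Testing used 96-well plates and a 48-hour single-concentration exposure. Example: -40 means 40% of the starting cells died.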 Active and inactive are the calls of the source. Rule for the calls: active = growth percent below 10; inactive = the rest.

Assays:
Experiment in all cases: NCI-60 one-dose screen, 48 h (100 = growth as untreated, 0 = no growth, -100 = all killed)
Conditions in all cases: 10 µM unless noted
[1] = system: HCT-15 colon
[2] = system: HT29 colon
[3] = system: SNB-75 CNS
[4] = system: SNB-19 CNS
[5] = system: U251 CNS
[6] = system: PC-3 prostate
[7] = system: SK-MEL-5 melanoma
[8] = system: UACC-62 melanoma
[9] = system: LOX IMVI melanoma
[10] = system: SK-MEL-28 melanoma

Measured: growth

CCOc1c(C#N)c2c(N)ncnc2n1C1OC(CO)C(O)C1O (stereo not given)
inactive: [1] 23.1% | [2] 22.6% | [3] 62.4% | [4] 72.7% | [5] 35.4% | [6] 16.2% | [7] 79% | [8] 49.8% | [9] 18.9% | [10] 20.4%

COc1cc(C2CC(c3cccc(Nc4ccnc5cc(Cl)ccc45)c3)=NN2c2ccccc2)cc(OC)c1OC (stereo not given)
inactive: [1] 67.1% | [2] 59.7% | [3] 79.2% | [4] 90.9% | [5] 78.8% | [6] 55.2% | [7] 62.1% | [9] 46.1% | [10] 67.2%
active: [8] 9.18%

COC1CC(N)C2OC(c3ccccc3)OCC2O1 (stereo not given)
inactive: [1] 97.1% | [2] 103% | [3] 71.4% | [4] 103% | [5] 99.8% | [6] 105% | [7] 105% | [8] 101% | [9] 98.8% | [10] 105%

CCCCOc1ncnc2nc[nH]c12
inactive: [1] 108% | [2] 96.3% | [3] 95.7% | [4] 99.8% | [5] 106% | [6] 107% | [7] 105% | [8] 104% | [9] 103% | [10] 111%

Cc1cc(C)cc(Nc2cc(C)nc3nc(C(F)(F)F)nn23)c1
inactive: [1] 30.4% | [2] 41.5% | [3] 61.6% | [4] 45.7% | [5] 31.5% | [6] 57.1% | [7] 32.1% | [9] 24.1% | [10] 50.8%
active: [8] -33.8%

C=CCN(CCOC(=O)c1ccc([N+](=O)[O-])cc1)CCOC(=O)c1ccc([N+](=O)[O-])cc1
inactive: [1] 118% | [2] 111% | [3] 83.7% | [4] 108% | [5] 103% | [6] 85.4% | [7] 94.8% | [8] 110% | [9] 88.8% | [10] 106%

Cn1c(=O)c2[nH]c(Cc3ccc4c(c3)OCO4)nc2n(C)c1=O
inactive: [1] 93.8% | [2] 120% | [3] 95.3% | [4] 101% | [5] 110% | [6] 86.1% | [7] 108% | [8] 98% | [9] 99.5% | [10] 106%

Cc1nc2n[nH]c(N)c2nc1C
inactive: [1] 103% | [2] 93.6% | [3] 93.1% | [4] 103% | [5] 107% | [6] 102% | [7] 96.6% | [8] 106% | [9] 98.9% | [10] 105%
